Assay [1] relates to Plasmodium falciparum Sir2 (PF13_0152, Sir2A). The experiment in a line: Plasmodium falciparum Sir2A binding compounds – biochemical, small-molecule microarray, 635 nm fluorescence, primary screen (AID 1098).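 Further: score merges spot fluorescence intensity with its signal-to-noise ratio.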 As to conditions: fluorescence 635 nm, higher = more signal.
A short description of assay [2]: probe aDKK1 binding to arrayed compounds – biochemical, biotinylated probe, 635/667 nm fluorescence, primary screen (AID 1099).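 Further: score merges 667nm spot fluorescence with signal to noise across triplicate slides.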 The settings on record: small-molecule microarray, higher = more signal.
Assay [3] can be described thus: probe aCHRDL2 binding to arrayed compounds – biochemical, biotinylated probe, 635/667 nm fluorescence, primary screen (AID 1100). As to conditions: small-molecule microarray, higher = more signal.
A short description of assay [4]: change in splice reporter luminescence, either direction, cell-based, HEK293, spliceosome inhibition project, primary screen (AID 1101).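 Further: HEK293 cells carrying a splicing-competent luciferase reporter gene; test concentration not given here.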 The settings on record: HEK293 splicing luciferase reporter, 24 h, higher = more signal, called active from +8 up or from −8 down.
In assay [5] the target is Fibroblast growth factor 10 (Homo sapiens) (UniProt O15520). The experiment in a line: compounds binding fibroblast growth factor 10 – biochemical, small-molecule microarray, 635 nm fluorescence, primary screen (AID 1102). As to conditions: FGF10 binding, fluorescence 635 nm, higher = more signal.
Assay [6] relates to glycogen synthase kinase-3 (GSK3A per assay name; protocol says GSK3B). The experiment in a line: compounds binding glycogen synthase kinase-3 – biochemical, small-molecule microarray, 635 nm fluorescence, GSK3A, primary screen (AID 1103). Further: the record names both GSK3A and GSK3B. The settings on record: fluorescence 635 nm, higher = more signal.
In assay [7] the target is Epidermal growth factor receptor (Homo sapiens) (UniProt P00533). Nature of the assay: compounds binding epidermal growth factor receptor – biochemical, small-molecule microarray, 635 nm fluorescence, primary screen (AID 1104).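 Further: score merges 667 nm emission intensity with spot signal to noise over triplicate slides.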 The settings on record: EGFR binding, higher = more signal.
The target in assay [8] is Follistatin-related protein 3 (Homo sapiens) (UniProt O95633). Nature of the assay: compounds binding follistatin-related protein 3 – biochemical, small-molecule microarray, 635 nm fluorescence, primary screen (AID 1105).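 Further: score merges emission near 667 nm and signal to noise per printed spot across three slides.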 The settings on record: FSTL3 binding, higher = more signal.
Assay [9] concerns the target Dickkopf-related protein 1 (Homo sapiens) (UniProt O94907). Nature of the assay: small molecules binding DKK1 protein – biochemical, small-molecule microarray, 635 nm fluorescence scan, primary screen (AID 1106).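 Further: score merges emission near 667 nm with signal to noise over three replicate slides.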 The settings on record: higher = more signal.
Assay [10] concerns Inhibin beta A chain (activin A). The experiment in a line: small molecules binding activin A – biochemical, small-molecule microarray, 635 nm fluorescence scan, primary screen (AID 1107).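 Further: mouse activin A protein probed at 4.33 µg/mL on printed slides; score merges bound-protein fluorescence near 667 nm with spot signal-to-noise.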 As to conditions: INHBA, higher = more signal.
Assay [11] has as its system Human papillomavirus type 1a protein E7 (residues 44-93). Nature of the assay: small molecules binding HPV E7 44-93 – biochemical, small-molecule microarray, residues 44-93, 635 nm fluorescence, primary screen (AID 1108).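 Further: E7 fragment applied at 1 µg/mL in TBST for 1 h at 4 C; score combines spot fluorescence with its signal to noise ratio.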 The settings on record: fluorescence 635 nm, higher = more signal.
A short description of assay [12]: hepatitis C replication reporter changes, two-sided – Huh7 cells, luciferase reporter, HCV replication inhibitor project, primary screen (AID 1109).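 Further: huh7 hepatoma cells harbouring a luciferase neomycin HCV replicon reporter; luciferase luminescence as measure of HCV replicon replication; test concentration not given here.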 As to conditions: Huh7 HCV replicon luciferase reporter, 48 h; higher = more signal.
For assay [13], the target named is Left-right determination factor 2 (Homo sapiens) (UniProt O00292). Nature of the assay: small molecules binding LEFTY2 protein – biochemical, small-molecule microarray, 635 nm fluorescence scan, primary screen (AID 1110). As to conditions: higher = more signal.
Assay [14] addresses Calmodulin-1 (Homo sapiens) (UniProt P0DP23). Nature of the assay: small molecules binding calmodulin-1 with EGTA – biochemical, small-molecule microarray, Cy5-labelled CALM1, profiling panel (AID 1111).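 Further: labelled calmodulin applied in Tris saline Tween buffer holding calcium plus EGTA and DTT.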 The settings on record: Cy5-CALM1 binding fluorescence, higher = more signal.
Assay [15] has the same target. Nature of the assay: small molecules binding Ca-loaded calmodulin-1 – biochemical, small-molecule microarray, Cy5-labelled CALM1, plus calcium, artefact control for SMM control-protein annotation, profiling panel (AID 1112).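 Further: score merges spot fluorescence with signal to noise from triplicate slides.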 The settings on record: Cy5-CALM1 binding fluorescence, higher = more signal.
Assay [16] in a line: probe aWnt5a binding to arrayed compounds – biochemical, biotinylated probe, 635/667 nm fluorescence, primary screen (AID 1113).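 Further: score merges 667 nm fluorescence intensity with signal-to-noise per printed feature.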 As to conditions: small-molecule microarray, higher = more signal.
Assay [17] can be described thus: probe aShh binding to arrayed compounds – biochemical, biotinylated probe, 635/667 nm fluorescence, primary screen (AID 1114).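 Further: probe is biotin-labelled aShh protein from a stem cell growth factor screen; measures binding of labelled protein to compounds printed on the slide; score merges feature fluorescence at 667 nm with signal-to-noise.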 The settings on record: small-molecule microarray, higher = more signal.
A short description of assay [18]: probe aNog binding to arrayed compounds – biochemical, biotinylated probe, 635/667 nm fluorescence, primary screen (AID 1115).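 Further: probe is biotinylated aNog protein used at 0.15 µg/mL for 1 h at 4 C; z-score combines 667 nm fluorescence of each spot with its signal to noise.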 The settings on record: small-molecule microarray, higher = more signal.
Assay [19] addresses Torsin-1A-interacting protein 1 (Homo sapiens) (UniProt Q5JTV8). Nature of the assay: compound microarray binding of lysate hLAP1 – cell lysate, small-molecule microarray, COS7 lysate, 635/667 nm fluorescence, primary screen (AID 1116). The settings on record: 635 nm fluorescence, higher = more signal.
In assay [20] the target is Alpha-bungarotoxin (Bungarus multicinctus) (UniProt P60615). The experiment in a line: compounds binding labelled alpha-BTX control protein – biochemical, small-molecule microarray, Alexa647 label, 635/667 nm fluorescence, artefact control for SMM control protein annotation, profiling panel (AID 1117). As to conditions: alpha-BTX-A647 binding fluorescence, higher = more signal.

Each structure is given as a SMILES string. Activity calls are given as the source filed them.

Sequence of Alpha-bungarotoxin (Bungarus multicinctus) (P60615 whole entry, looked up): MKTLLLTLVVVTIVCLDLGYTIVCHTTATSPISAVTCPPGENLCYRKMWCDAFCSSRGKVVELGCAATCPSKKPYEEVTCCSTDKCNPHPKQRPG
Sequence of Epidermal growth factor receptor (Homo sapiens) (P00533 whole entry, looked up): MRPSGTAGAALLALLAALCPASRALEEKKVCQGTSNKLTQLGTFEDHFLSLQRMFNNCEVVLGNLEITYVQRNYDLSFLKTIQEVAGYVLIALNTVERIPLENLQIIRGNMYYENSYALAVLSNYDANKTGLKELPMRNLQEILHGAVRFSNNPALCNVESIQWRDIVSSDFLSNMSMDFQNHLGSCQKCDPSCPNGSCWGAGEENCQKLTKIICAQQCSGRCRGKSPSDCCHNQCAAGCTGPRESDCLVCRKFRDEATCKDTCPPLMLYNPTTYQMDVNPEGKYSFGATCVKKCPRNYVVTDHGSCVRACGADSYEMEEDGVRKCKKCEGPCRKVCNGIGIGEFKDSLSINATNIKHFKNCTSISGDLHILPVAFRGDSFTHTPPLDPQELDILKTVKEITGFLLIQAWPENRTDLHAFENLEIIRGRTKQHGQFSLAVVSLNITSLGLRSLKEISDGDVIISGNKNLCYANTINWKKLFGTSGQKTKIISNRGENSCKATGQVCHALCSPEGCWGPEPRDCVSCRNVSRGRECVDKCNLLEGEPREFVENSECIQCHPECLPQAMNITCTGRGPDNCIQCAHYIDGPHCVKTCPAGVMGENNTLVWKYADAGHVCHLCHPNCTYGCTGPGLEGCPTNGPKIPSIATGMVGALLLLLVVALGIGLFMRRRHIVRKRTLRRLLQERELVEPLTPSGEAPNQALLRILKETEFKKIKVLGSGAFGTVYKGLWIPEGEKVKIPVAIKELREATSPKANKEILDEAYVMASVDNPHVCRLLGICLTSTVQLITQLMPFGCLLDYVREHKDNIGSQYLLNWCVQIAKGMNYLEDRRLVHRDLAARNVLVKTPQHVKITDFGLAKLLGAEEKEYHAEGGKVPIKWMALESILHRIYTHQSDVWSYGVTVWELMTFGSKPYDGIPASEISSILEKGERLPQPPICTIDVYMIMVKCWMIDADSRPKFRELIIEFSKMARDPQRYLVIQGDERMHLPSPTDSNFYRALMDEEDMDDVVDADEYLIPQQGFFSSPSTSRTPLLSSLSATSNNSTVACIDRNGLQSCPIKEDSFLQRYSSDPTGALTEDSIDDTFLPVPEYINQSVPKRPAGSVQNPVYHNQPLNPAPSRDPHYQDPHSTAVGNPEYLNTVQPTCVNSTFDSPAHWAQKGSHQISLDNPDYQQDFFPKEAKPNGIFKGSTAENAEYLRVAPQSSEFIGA
Sequence of Follistatin-related protein 3 (Homo sapiens) (O95633 whole entry, looked up): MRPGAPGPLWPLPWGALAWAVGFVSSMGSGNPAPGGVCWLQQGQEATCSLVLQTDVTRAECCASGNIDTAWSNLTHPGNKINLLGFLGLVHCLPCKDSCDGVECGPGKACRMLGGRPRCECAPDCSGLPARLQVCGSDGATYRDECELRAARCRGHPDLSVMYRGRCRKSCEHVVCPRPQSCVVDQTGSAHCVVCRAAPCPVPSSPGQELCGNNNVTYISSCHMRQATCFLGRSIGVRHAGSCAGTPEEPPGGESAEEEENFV
Sequence of Dickkopf-related protein 1 (Homo sapiens) (O94907 whole entry, looked up): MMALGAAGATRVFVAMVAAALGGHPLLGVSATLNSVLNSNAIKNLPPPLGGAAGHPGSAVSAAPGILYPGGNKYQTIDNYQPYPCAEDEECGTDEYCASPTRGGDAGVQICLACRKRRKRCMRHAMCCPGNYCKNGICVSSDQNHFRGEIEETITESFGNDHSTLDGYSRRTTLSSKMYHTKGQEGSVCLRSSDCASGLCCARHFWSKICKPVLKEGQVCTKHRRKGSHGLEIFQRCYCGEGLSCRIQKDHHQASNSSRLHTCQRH
Sequence of Left-right determination factor 2 (Homo sapiens) (O00292 whole entry, looked up): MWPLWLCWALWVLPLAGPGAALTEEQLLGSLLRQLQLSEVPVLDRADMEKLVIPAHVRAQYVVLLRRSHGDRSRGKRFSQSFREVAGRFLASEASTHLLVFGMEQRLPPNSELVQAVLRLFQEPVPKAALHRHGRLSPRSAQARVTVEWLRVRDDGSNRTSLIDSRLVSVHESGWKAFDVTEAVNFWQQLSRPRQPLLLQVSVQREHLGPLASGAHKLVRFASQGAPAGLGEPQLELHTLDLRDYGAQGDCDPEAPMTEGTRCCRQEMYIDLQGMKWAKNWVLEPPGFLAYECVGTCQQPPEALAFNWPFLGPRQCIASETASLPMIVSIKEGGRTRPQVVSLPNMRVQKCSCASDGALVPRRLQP
Sequence of Torsin-1A-interacting protein 1 (Homo sapiens) (Q5JTV8 whole entry, looked up): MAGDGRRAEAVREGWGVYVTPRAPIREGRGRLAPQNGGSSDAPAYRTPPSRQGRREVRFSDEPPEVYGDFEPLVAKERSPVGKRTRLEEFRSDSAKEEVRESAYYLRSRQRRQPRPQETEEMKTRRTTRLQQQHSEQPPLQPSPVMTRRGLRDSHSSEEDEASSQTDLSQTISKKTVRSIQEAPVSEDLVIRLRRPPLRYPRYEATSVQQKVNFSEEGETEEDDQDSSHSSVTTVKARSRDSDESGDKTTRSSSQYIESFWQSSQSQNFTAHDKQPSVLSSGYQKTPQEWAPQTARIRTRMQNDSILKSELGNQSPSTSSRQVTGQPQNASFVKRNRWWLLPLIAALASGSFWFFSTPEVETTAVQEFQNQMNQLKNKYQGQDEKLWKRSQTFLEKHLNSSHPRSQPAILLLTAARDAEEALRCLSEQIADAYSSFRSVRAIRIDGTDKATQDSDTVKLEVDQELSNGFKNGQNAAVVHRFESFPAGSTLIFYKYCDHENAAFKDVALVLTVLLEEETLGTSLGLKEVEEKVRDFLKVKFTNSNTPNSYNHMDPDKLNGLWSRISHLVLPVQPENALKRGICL
Sequence of Fibroblast growth factor 10 (Homo sapiens) (O15520 whole entry, looked up): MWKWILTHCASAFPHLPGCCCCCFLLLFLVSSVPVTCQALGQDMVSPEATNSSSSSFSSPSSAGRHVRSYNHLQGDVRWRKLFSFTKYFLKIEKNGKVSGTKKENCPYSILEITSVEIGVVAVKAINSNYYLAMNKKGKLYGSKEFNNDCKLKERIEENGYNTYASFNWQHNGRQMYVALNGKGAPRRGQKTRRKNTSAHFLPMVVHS

`C=CCc1cccc([C@H]2N[C@H](C(=O)O)CC[C@@H]2C)c1`: the composite z-score in assay [1] was 0.289; in assay [2], -0.6; in assay [3] it was -0.832; in assay [5], 0.219; in assay [6] it was 0.706; in assay [7] it was 0.793. For the same molecule, the composite z-score in assay [8] is 0.778; in assay [9] it was 1.22; in [10] it was 1.12; in assay [11] it was 0.175; in assay [13] it was 0.956; in [14] it was -0.962. For the same molecule, the composite z-score was -1.26 in assay [15]; -0.232 in [16]; -0.271 in assay [17]; -0.539 in assay [18]; 0.0883 in assay [19]; -0.142 in assay [20]. Besides, the z-score is -0.704 (inactive) in [4] and -0.222 in assay [12].

As to `CCC#CCN(Cc1ccccc1Br)[C@H](/C=C/c1ccccc1)[C@@H](O)Cc1ccccc1`, the composite z-score in [1] is 0.193; in assay [2] it was 0.0099; in [3], 1.28; in assay [5], -0.89; in assay [6] it was -0.688; in assay [7], -1.53. Also, the composite z-score was -1.81 in assay [8]; -1.6 in [9]; 1.05 in [10]; -0.0687 in assay [11]; -0.635 in assay [13]; -0.481 in assay [14]. Besides, the composite z-score in assay [15] was 0.402; in assay [16] it was -0.152; in [17] it was -0.138; in assay [18], -0.326; in assay [19] it was -0.613; in [20], -0.0441. The z-score in assay [4] was -1.89 (inactive); in [12] it was -2.58.

Turning to `CSCC[C@@H]1NC(=O)CC=C[C@@H](C)COC(=O)[C@H](CCSC)NC(=O)CC=C[C@@H](C)COC1=O`, the composite z-score in assay [1] is -0.191; in assay [2], -0.396; in [3] it was -0.607; in assay [5], 0.435; in assay [6], 0.0287; in assay [7], 0.434. In addition, the composite z-score was 0.678 in assay [8]; 1.12 in [9]; -0.149 in assay [10]; -0.507 in [11]; 0.42 in [13]; -1.21 in assay [14]. Also, the composite z-score in assay [15] was -0.58; in [16], -0.168; in assay [17], 0.0756; in assay [18], -0.255; in [19] it was -0.242; in assay [20], -0.222. The z-score in [4] was -1.02 (inactive); in assay [12] it was -0.116.

For `CCCNC(=O)[C@@H]1c2ccccc2C(=O)N(Cc2cc(F)cc(C(F)(F)F)c2)[C@H]1c1ccc(CO)cc1`, the composite z-score was 1.54 in [1]; 0.792 in assay [2]; 0.853 in [3]; 0.926 in assay [5]; 1.29 in assay [6]; 0.497 in assay [7]. In addition, the composite z-score in assay [8] was 1.35; in [9], 0.677; in assay [10], 1.05; in assay [11] it was 0.0588; in assay [13], 0.498; in assay [14] it was 1.04. Moreover, the composite z-score in [15] was -0.263; in assay [16] it was 0.0079; in assay [17] it was 0.188; in [18] it was -0.154; in assay [19], 1.44; in assay [20], 1.21. The values for the z-score in assay [4] and in [12] were -1.26 (inactive) and -0.901, respectively.

For the molecule `CC(C)C[C@@H]1NC(=O)[C@H](CC(C)C)NC(=O)[C@@]23C(=O)N[C@@H](Cc4ccccc4)C2[C@H](C)[C@@]2(C)O[C@H]2C3/C=C/CC/C=C/CNC1=O` (stereo not given in full), the composite z-score was 1.05 in assay [1]; -0.233 in [2]; -0.406 in assay [3]; 0.707 in assay [5]; 0.516 in assay [6]; 0.543 in assay [7]. Further, the composite z-score in [8] amounted to 0.998; in assay [9], 1.19; in assay [10], 1.38; in assay [11], 1.34; in [13], 0.521; in assay [14] it was 0.102. The composite z-score in [15] is -0.747; in assay [16], -0.101; in [17] it was -0.221; in assay [18], -0.261; in assay [19], 0.292; in [20], 0.683. Also, the z-score in assay [4] is -0.218 (inactive); in assay [12], -1.24.

The record behind these values is PubChem BioAssay.
